SMILES strings stand for the structures. Several values for one entry are separate records, joined by “and”; a condition that tells them apart may be missing. Equal entries are not always repeated. Results filed as inconclusive are left out. Some structures have more than one record in an assay (separate samples or runs), and their calls can disagree. Activity calls are given as the source filed them. Calls come from the whole dose curve; as a rule, active = well fitted curve in the direction sought with a large enough effect in the repeat runs; inconclusive = weak or mixed curves; inactive = no such curve, though single readings can be large; an effect the other way counts as inactive or inconclusive.

Data on 38 compounds can be found in PubChem BioAssay (Tox21).
% is set by controls: 0 for no effect and ±100 for the full control effect; potency is the fitted concentration of half-maximal effect.

The first assay is described as follows: qHTS RealTime-Glo MT Cell Viability Assay in HepG2 cells - 40 hour (AID 1224870). Note: nearly all actives have a fitted effect of over 50% in size. To be noted: RealTime-Glo luminescence; series mostly up to 76.8 µM; activity change, negative = cytotoxic: at the top concentration. In outline:
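HepG2 cells (600/well) mixed with RealTime-Glo MT reagent, settled 5 h at 37 C/5% CO2 before compound addition. Nonlytic NanoLuc luminescence from viable-cell prosubstrate reduction read repeatedly during 40 h treatment at 37 C.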
A general note: In qHTS, concentration-response curves come from the screen itself.
For the compound `O=C(O)c1cn(-c2ccc(F)cc2)c2cc(N3CCNCC3)c(F)cc2c1=O`, the Potency result is “inactive”. In the case of `CCCCC(CC)COC(=O)CC(C(=O)OCC(CC)CCCC)S(=O)(=O)O` (centres undefined), the Potency result is “inactive”. As to `NC(N)=Nc1nc(CSCC/C(N)=N/S(N)(=O)=O)cs1`, the Potency result is “inactive”. The same measure, in the same setting: then `O=C(Oc1ccccc1)c1ccccc1O`, with “inactive”.

As to `CCN1CCCC1CNC(=O)c1cc(S(=O)(=O)CC)c(N)cc1OC` (centres undefined), the “activity change, negative = cytotoxic” value was 2.51% [at 35.3 µM] (inactive). With `OCC(CO)N[C@H]1C[C@](O)(CO)[C@@H](O)[C@H](O)[C@H]1O`, the “activity change, negative = cytotoxic” value is -0.0885% [at 35.3 µM] (inactive). Take `CCCCCCCCCCCCCC[P+](CCCC)(CCCC)CCCC`: the Potency is 21.8 µM (active) and 11 µM (active).

In the case of `O=C(O)c1cccc(C(=O)O)c1`, the Potency result is “inactive”. On the same count and under the same terms, for `CC(=O)N[C@@H](CS)C(=O)O` the value was “inactive”. On to `CC1COC(=O)O1` (centres undefined), for which the Potency entry is “inactive”.

In the case of `c1cc(C(c2ccc(OCC3CO3)cc2)C(c2ccc(OCC3CO3)cc2)c2ccc(OCC3CO3)cc2)ccc1OCC1CO1` (centres undefined), the Potency entry was “inactive”.

As to `NC(N)=NC(=O)Cc1c(Cl)cccc1Cl`, the “activity change, negative = cytotoxic” value was 0.963% [at 35.3 µM] (inactive). Same read-out and setting: for `CCCC(=O)c1ccccc1` the value was 2.08% (inactive). For the compound `C=C(C)C1CC=C(C)C(OC(C)=O)C1` (centres undefined), the Potency result was “inactive”. For the compound `CC(C)(C)NCC(O)COc1ccccc1OCC1CCCO1` (centres undefined), the “activity change, negative = cytotoxic” value is 0.969% [at 35.3 µM] (inactive). The same measure, in the same setting: then `COC(=O)[C@H]1[C@H]2C[C@@H]3c4[nH]c5cc(OC)ccc5c4CCN3C[C@H]2C[C@@H](OC(=O)c2cc(OC)c(OC)c(OC)c2)[C@@H]1OC`, with -20.2% [at 35.3 µM] (inactive). As to `c1ccc2n[nH]nc2c1`, the Potency entry was “inactive”. Same read-out and setting: for `CC(=O)OCCOCCOCCOC(C)=O` the value was “inactive”; for `COC(=O)/C=C/c1ccccc1`, “inactive”.

`Cc1scc2c1N(C(=O)CN1CCN(C)CC1)c1ccccc1NC2=O`: the “activity change, negative = cytotoxic” value is 0.248% [at 35.3 µM] (inactive). For the compound `Oc1c(Cl)cc(Cl)c(Cl)c1Cc1c(O)c(Cl)cc(Cl)c1Cl`, the Potency entry is “inactive and 38.9 µM (active)”. On the same count and under the same terms, for `Nc1nc2ccccc2[nH]1` the value was “inactive”; for `CCN(CC)C(=S)SSC(=S)N(CC)CC`, 100 nM (active).

With `NCCCCCC(=O)O`, the “activity change, negative = cytotoxic” value was 5.16% [at 35.3 µM] (inactive).

Regarding `CC(C)(C)c1ccc(O)c(C(C)(C)C)c1`, the “activity change, negative = cytotoxic” value was -23.4% (inactive).

Take `O=C(O)CCc1ccccc1`: the “activity change, negative = cytotoxic” value is 0.35% (inactive). Consider `OCCN1CCNCC1`, for which the Potency entry was “inactive”. As to `[Cl][In]([Cl])[Cl]`, the Potency result is “inactive”. On to `CC(C)CCOC(=O)c1ccc(N(C)C)cc1`, for which the “activity change, negative = cytotoxic” value is -5.14% [at 35.3 µM] (inactive). For the compound `Cc1cc(C2(c3cc(C)c(O)cc3C)OS(=O)(=O)c3ccccc32)c(C)cc1O`, the “activity change, negative = cytotoxic” value is -26.4% (inactive). Consider `CCOC(=O)C(C)C(C)=O` (centres undefined), for which the “activity change, negative = cytotoxic” value is -0.69% (inactive). On to `CC(C)(C)c1cc(C(C)(C)C)c(O)c(C(C)(C)C)c1`, for which the Potency result was “inactive”. The same measure, in the same setting: for `CCC[C@H](N[C@@H](C)C(=O)N1[C@H](C(=O)O)C[C@@H]2CCCC[C@@H]21)C(=O)OCC` the value was “inactive”; for `CC(COc1ccccc1)N(CCCl)Cc1ccccc1` (centres undefined), “inactive”; for `O=C1CC2(CCCC2)CC(=O)N1CCCCN1CCN(c2ncccn2)CC1`, “inactive”. On to `O=c1n(CC2CO2)c(=O)n(CC2CO2)c(=O)n1CC1CO1` (centres undefined), for which the Potency entry was “inactive”.

Another assay in a line: A CellTox Green Cytotoxicity Assay to monitor cytotoxicity in HEK293 cells - 40 hour (AID 1224871). Note: nearly all actives have a fitted effect of over 45% in size. To be noted: CellTox Green fluorescence; series mostly up to 76.8 µM; cytotoxicity increase: at the top concentration. A digest of the protocol:
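Cells (HEK293, 600/well) and dye reagent are dispensed together. After 5 h at 37 C, 23 nL compound is pinned in. Plates stay at 37 C for 40 h with fluorescence read at 0h, 8h, 16h, 24h, 32h and 40h.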
Regarding `O=C(O)c1cn(-c2ccc(F)cc2)c2cc(N3CCNCC3)c(F)cc2c1=O`, the Potency result is “inactive”.

Consider `CCCCC(CC)COC(=O)CC(C(=O)OCC(CC)CCCC)S(=O)(=O)O` (centres undefined), for which the Potency was 24.5 µM (active). Same read-out and setting: for `NC(N)=Nc1nc(CSCC/C(N)=N/S(N)(=O)=O)cs1` the value was “inactive”. On to `O=C(Oc1ccccc1)c1ccccc1O`, for which the “cytotoxicity increase” value is 7.92% [at 35.3 µM] (inactive). On the same count and under the same terms, then `CCN1CCCC1CNC(=O)c1cc(S(=O)(=O)CC)c(N)cc1OC` (centres undefined), with 5.28% [at 35.3 µM] (inactive); and `OCC(CO)N[C@H]1C[C@](O)(CO)[C@@H](O)[C@H](O)[C@H]1O`, with 4.27% [at 35.3 µM] (inactive). As to `CCCCCCCCCCCCCC[P+](CCCC)(CCCC)CCCC`, the Potency was 13.7 µM (active) and 17.4 µM (active).

Consider `O=C(O)c1cccc(C(=O)O)c1`, for which the Potency result was “inactive”.

Consider `CC(=O)N[C@@H](CS)C(=O)O`, for which the “cytotoxicity increase” value was -10.9% [at 35.3 µM] (inactive).

For the compound `CC1COC(=O)O1` (centres undefined), the Potency result is “inactive”. On to `c1cc(C(c2ccc(OCC3CO3)cc2)C(c2ccc(OCC3CO3)cc2)c2ccc(OCC3CO3)cc2)ccc1OCC1CO1` (centres undefined), for which the “cytotoxicity increase” value was -1.91% (inactive).

As for `NC(N)=NC(=O)Cc1c(Cl)cccc1Cl`, the “cytotoxicity increase” value was 2.85% [at 35.3 µM] (inactive). `CCCC(=O)c1ccccc1`: the “cytotoxicity increase” value was 2.82% (inactive). The same measure, in the same setting: for `C=C(C)C1CC=C(C)C(OC(C)=O)C1` (centres undefined) the value was -4.81% (inactive); for `CC(C)(C)NCC(O)COc1ccccc1OCC1CCCO1` (centres undefined), 3.33% [at 35.3 µM] (inactive). Consider `COC(=O)[C@H]1[C@H]2C[C@@H]3c4[nH]c5cc(OC)ccc5c4CCN3C[C@H]2C[C@@H](OC(=O)c2cc(OC)c(OC)c(OC)c2)[C@@H]1OC`, for which the Potency entry was “inactive”. Regarding `c1ccc2n[nH]nc2c1`, the “cytotoxicity increase” value was -11.6% (inactive).

Turning to `CC(=O)OCCOCCOCCOC(C)=O`, the Potency result was “inactive”. For `COC(=O)/C=C/c1ccccc1`, the Potency entry was “inactive and 21.9 µM (active)”.

As to `Cc1scc2c1N(C(=O)CN1CCN(C)CC1)c1ccccc1NC2=O`, the “cytotoxicity increase” value was -3.2% [at 35.3 µM] (inactive). For the compound `Oc1c(Cl)cc(Cl)c(Cl)c1Cc1c(O)c(Cl)cc(Cl)c1Cl`, the Potency is 48.9 µM (active) and 49 µM (active) and inactive. Still for that read-out and setting: then `Nc1nc2ccccc2[nH]1`, with “inactive”; and `CCN(CC)C(=S)SSC(=S)N(CC)CC`, with 155 nM (active) and 5.62 µM (active) and 84.9 nM (active). As to `NCCCCCC(=O)O`, the “cytotoxicity increase” value is -5.83% [at 35.3 µM] (inactive).

With `CC(C)(C)c1ccc(O)c(C(C)(C)C)c1`, the Potency is 24.4 µM (active) and 34.7 µM (active). Take `CCC(C)(C)C(=O)O[C@H]1C[C@@H](C)C=C2C=C[C@H](C)[C@H](CC[C@@H]3C[C@@H](O)CC(=O)O3)[C@H]21`: the “cytotoxicity increase” value was -12.6% (inactive). Still for that read-out and setting: then `O=C(O)CCc1ccccc1`, with -13.8% (inactive); and `OCCN1CCNCC1`, with -7.1% (inactive); and `[Cl][In]([Cl])[Cl]`, with -6.85% (inactive). As to `CC[C@H]1CN2CCc3cc(OC)c(OC)cc3[C@@H]2C[C@@H]1C[C@H]1NCCc2cc(OC)c(OC)cc21`, the Potency is 55.1 µM (active).

Turning to `CC(C)CCOC(=O)c1ccc(N(C)C)cc1`, the “cytotoxicity increase” value is -1.73% [at 35.3 µM] (inactive). Consider `Cc1cc(C2(c3cc(C)c(O)cc3C)OS(=O)(=O)c3ccccc32)c(C)cc1O`, for which the Potency entry is “inactive”. In the case of `CCOC(=O)C(C)C(C)=O` (centres undefined), the “cytotoxicity increase” value was 0.167% (inactive). As for `CC(C)(C)c1cc(C(C)(C)C)c(O)c(C(C)(C)C)c1`, the Potency is 54.9 µM (active) and 34.7 µM (active). On the same count and under the same terms, for `CCC[C@H](N[C@@H](C)C(=O)N1[C@H](C(=O)O)C[C@@H]2CCCC[C@@H]21)C(=O)OCC` the value was “inactive”; for `CC(COc1ccccc1)N(CCCl)Cc1ccccc1` (centres undefined), 49.5 µM (active) and 21.3 µM (active); for `O=C1CC2(CCCC2)CC(=O)N1CCCCN1CCN(c2ncccn2)CC1`, “inactive”. On the same count and under the same terms, then `O=c1n(CC2CO2)c(=O)n(CC2CO2)c(=O)n1CC1CO1` (centres undefined), with “inactive”.
